From PubChem BioAssay AID624255 (Broad Institute, 2012)
Where “and” joins values, the source holds several entries; their conditions need not be identical. Equal entries are not always repeated. Screen size: about 77,000 compounds; about 4,600 (6%) were called active. Not shown: some 1% with an inconclusive outcome.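 Rule for the calls: active = mean inhibition above about 93%, with at least 55% of replicates each passing it (limit read from the data, passing the limit was not always enough); inconclusive = only one of those two conditions holds; inactive = neither condition holds.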 For the sample, actives were picked, then their nearest neighbours and some compounds at random. Some structures have more than one record in an assay (separate samples or runs), and their calls can disagree.

Assay: growth inhibition of T. cruzi in host fibroblasts – cell-based, beta-gal Tulahuen parasites, NIH3T3 host, luminescence, primary screen (AID 624255)
Conditions: T. cruzi beta-gal in NIH3T3, GalScreen luminescence, 90 h; at 8.34 µM; stronger effect = higher value

Question: Which inhibition does the source give for `C[C@@H]1CN([C@H](C)CO)C(=O)c2cccc(NC(=O)c3cnccn3)c2O[C@@H]1CN(C)Cc1ccc(C(=O)Nc2ccccc2N)cc1` here?
Answer: 109% (active)

Question: Which inhibition does the source give for `Cc1ccc(-c2ccc3c(c2)O[C@H](CN(C)C)[C@@H](C)CN([C@H](C)CO)S3(=O)=O)cc1` here?
Answer: 107% (active)

Question: With `O=C(Cc1ccccc1)N1CC[C@@H]2[C@H](CO)Nc3ccc(-c4ccccc4)cc3[C@@H]21` as the compound, how does the inhibition read?
Answer: 81.9% (inactive)

Question: For `COc1cccc(C(=O)Nc2ccc3c(c2)C(=O)N(C)C[C@@H](OC)[C@@H](C)CN(C)[C@@H](C)CO3)c1`, which inhibition is on record?
Answer: -27.6% (inactive)

Question: With `COc1ccc(NC(=O)Nc2ccc3c(c2)C(=O)N([C@H](C)CO)C[C@H](C)[C@H](CN(C)Cc2ccncc2)OCCCC[C@H](C)O3)cc1` as the compound, how does the inhibition read?
Answer: 97.9% (inactive)

Question: Which inhibition does the source give for `CCCN1C[C@H](C)[C@H](OC)CN(C)C(=O)c2cc(NC(=O)C3CCOCC3)ccc2OC[C@@H]1C` here?
Answer: -22.2% (inactive)

Question: For `C[C@@H]1CN([C@H](C)CO)S(=O)(=O)c2ccc(C#C[C@@H](C)O)cc2O[C@@H]1CN(C)Cc1ccc(-c2ccccc2)cc1`, which inhibition is on record?
Answer: 73.7% (inactive) and 125% (active)

Question: Which inhibition does the source give for `CCC(=O)N1CCCCN2[C@H](C1)[C@@H](c1ccc(/C=C/c3ccccc3)cc1)[C@@H]2CO` here?
Answer: 105% (active)

Question: Which inhibition does the source give for `O=C([C@H]1[C@H](CO)[C@H]2Cn3c(ccc(C4=CCCC4)c3=O)[C@@H]1N2C(=O)c1ccncc1)N1CCCCC1` here?
Answer: 34.7% (inactive)

Question: For `C/C=C/c1ccc([C@H]2[C@H]3CN(S(=O)(=O)c4ccccc4)CCCCN3[C@H]2CO)cc1`, which inhibition is on record?
Answer: 123% (active)

Question: Which inhibition does the source give for `OC[C@H]1[C@@H](c2ccc(C#CC3(O)CCCC3)cc2)[C@H]2CN(Cc3cncnc3)CCCCN21` here?
Answer: 60.8% (inactive)

Question: With `CCCC#Cc1ccc([C@@H]2[C@@H](C#N)N(C(=O)C3CCC3)[C@H]2CO)cc1` as the compound, how does the inhibition read?
Answer: 92.4% (inactive)

Question: Which inhibition does the source give for `CCCNC(=O)Nc1ccc2c(c1)OC[C@@H](C)N(C(=O)c1ccccc1F)C[C@H](C)[C@@H](OC)CN(C)C2=O` here?
Answer: 52.3% (inactive)

Question: Which inhibition does the source give for `O=C(c1ccccn1)N1CC[C@@H]2[C@H]1c1cc(-c3ccccc3)ccc1N[C@@H]2CO` here?
Answer: 106% (active)

Question: For `Cc1noc(C)c1S(=O)(=O)N(C)C[C@@H]1OCCCC[C@@H](C)Oc2ccc(NC(=O)c3ccccc3)cc2C(=O)N([C@@H](C)CO)C[C@@H]1C`, which inhibition is on record?
Answer: 14.7% (inactive)

Question: Which inhibition does the source give for `O=C(C[C@@H]1C[C@H]2c3cc(NC(=O)C4CCOCC4)ccc3O[C@H]2[C@H](CO)O1)NCc1ccc2c(c1)OCO2` here?
Answer: 40.2% (inactive)

Question: For `CCC(=O)Nc1ccc2c(c1)C(=O)N(C)[C@@H]1CC[C@H](CC(=O)NCCc3ccncc3)O[C@@H]1CO2`, which inhibition is on record?
Answer: 64.6% (inactive)

Question: Which inhibition does the source give for `Cc1ccc(S(=O)(=O)N2C[C@@H](O)COC[C@@H]3O[C@@H](CC(=O)N[C@H]4CCN(Cc5ccccc5)C4)CC[C@H]32)cc1` here?
Answer: -6.53% (inactive)

Question: Which inhibition does the source give for `C[C@H]1CCCCO[C@@H](CN(C)Cc2ccc3c(c2)OCO3)[C@@H](C)CN([C@@H](C)CO)C(=O)c2cc(NS(=O)(=O)c3ccc(F)cc3)ccc2O1` here?
Answer: 73.3% (inactive)

Question: Which inhibition does the source give for `COc1ccc(S(=O)(=O)N2C[C@@H](O)COC[C@H]3O[C@H](CC(=O)N[C@H]4CCN(Cc5ccccc5)C4)CC[C@@H]32)cc1` here?
Answer: 77.6% (inactive)

Question: For `C[C@@H]1CN([C@H](C)CO)S(=O)(=O)c2ccc(C#CCN(C)C)cc2O[C@@H]1CN(C)C`, which inhibition is on record?
Answer: -35.4% (inactive)

Question: With `C[C@H](CO)N1C[C@H](C)[C@H](CN(C)C(=O)C2CC2)Oc2ncc(C#Cc3ccccc3)cc2C1=O` as the compound, how does the inhibition read?
Answer: 60.3% (inactive)

Question: Which inhibition does the source give for `CN1C(=O)c2cc(NS(C)(=O)=O)ccc2OC[C@H]2O[C@H](CC(=O)NCc3ccccc3)CC[C@H]21` here?
Answer: -19.6% (inactive)

Question: For `C[C@H]1CCCCO[C@@H](CN(C)Cc2ccc(C(F)(F)F)cc2)[C@@H](C)CN([C@@H](C)CO)C(=O)c2cc(NC(=O)Nc3ccccc3)ccc2O1`, which inhibition is on record?
Answer: 73.3% (inactive)

Question: With `O=C(N[C@H]1CC[C@H](CCNS(=O)(=O)c2ccc(F)cc2)O[C@H]1CO)c1cccnc1` as the compound, how does the inhibition read?
Answer: 14.1% (inactive)

Question: Which inhibition does the source give for `C[C@@H]1CN([C@@H](C)CO)C(=O)c2cc(NC(=O)Nc3ccc4c(c3)OCO4)ccc2O[C@@H](C)CCCCO[C@H]1CN(C)C(=O)Nc1ccc(C(F)(F)F)cc1` here?
Answer: 105% (active)

Question: Which inhibition does the source give for `C[C@@H]1CN([C@@H](C)CO)S(=O)(=O)c2ccc(C#CCN(C)C)cc2O[C@@H]1CN(C)CC1CC1` here?
Answer: -40.3% (inactive)

Question: With `O=S(=O)(c1ccccc1)N1CCCCN2[C@H](C1)[C@H](c1ccc(-c3ccccc3)cc1)[C@@H]2CO` as the compound, how does the inhibition read?
Answer: 94.7% (inactive)

Question: Which inhibition does the source give for `O=S(=O)(NC[C@H]1[C@@H](c2ccccc2)[C@@H](CO)N1CC1CC1)c1ccccc1` here?
Answer: 10.3% (inactive)

Question: For `C[C@H](CO)N1C[C@H](C)[C@@H](CN(C)C(=O)Nc2cc(F)ccc2F)Oc2cc(C#CC3CC3)ccc2S1(=O)=O`, which inhibition is on record?
Answer: 114% (active)

Question: For `C[C@H](O)C#Cc1ccc2c(c1)O[C@@H](CN(C)Cc1cncnc1)[C@H](C)CN([C@H](C)CO)S2(=O)=O`, which inhibition is on record?
Answer: -5.8% (inactive)

Question: Which inhibition does the source give for `C[C@@H]1CN([C@H](C)CO)C(=O)Cc2cc(NC(=O)Nc3ccccc3)ccc2O[C@@H]1CN(C)Cc1ccc(C(F)(F)F)cc1` here?
Answer: 86.5% (inactive)

Question: Which inhibition does the source give for `CCCN(C)C[C@@H]1Oc2cc(C#CC3CCCCC3)ccc2S(=O)(=O)N([C@@H](C)CO)C[C@@H]1C` here?
Answer: 42.1% (inactive)

Question: For `Cc1ccc(-c2cnc3c(c2)C(=O)N([C@@H](C)CO)C[C@@H](C)[C@H](CN(C)Cc2ccccc2F)O3)cc1`, which inhibition is on record?
Answer: 111% (active)

Question: Which inhibition does the source give for `COc1ccc(CN(C)C[C@H]2OCCCC[C@@H](C)Oc3ccc(NC(=O)Nc4cccc5ccccc45)cc3C(=O)N([C@H](C)CO)C[C@@H]2C)cc1` here?
Answer: 67.6% (inactive)

Question: Which inhibition does the source give for `CC(=O)N1CCCCN2[C@H](C1)[C@@H](c1ccc(-c3ccc(F)cc3)cc1)[C@@H]2CO` here?
Answer: 71% (inactive)

Question: With `COc1ccccc1NC(=O)N[C@H]1C=C[C@@H](CC(=O)N[C@@H](C)c2ccccc2)O[C@@H]1CO` as the compound, how does the inhibition read?
Answer: 3.52% (inactive)

Question: For `COc1ccccc1S(=O)(=O)N1CC[C@@H]2[C@H]1c1cc(-c3ccccc3)ccc1N[C@@H]2CO`, which inhibition is on record?
Answer: 71.9% (inactive)

Question: Which inhibition does the source give for `COc1ccc(-c2cnc3c(c2)C(=O)N([C@H](C)CO)C[C@H](C)[C@H](CN(C)S(=O)(=O)c2ccccc2)O3)cc1` here?
Answer: 37.7% (inactive)

Question: With `COc1ccc(CNC(=O)C[C@H]2C[C@H]3c4cc(NS(C)(=O)=O)ccc4O[C@H]3[C@@H](CO)O2)cc1` as the compound, how does the inhibition read?
Answer: -53% (inactive)

Question: For `COc1cccc(S(=O)(=O)N2C[C@H](O)COC[C@H]3O[C@@H](CC(=O)N4CCN(c5ccccc5)CC4)CC[C@@H]32)c1`, which inhibition is on record?
Answer: 12.2% (inactive)

Question: For `CCCNC(=O)N1[C@@H]2c3ccc(-c4ccccc4OC)c(=O)n3C[C@H]1[C@H](CO)[C@H]2C(=O)N(C)C`, which inhibition is on record?
Answer: 1.54% (inactive)

Question: For `C[C@@H]1CN([C@H](C)CO)C(=O)c2cc(NS(=O)(=O)c3ccc(Cl)cc3)ccc2O[C@@H](C)CCCCO[C@H]1CN(C)Cc1ccccc1`, which inhibition is on record?
Answer: 112% (active)

Question: With `O=C(C[C@H]1CC[C@H]2[C@@H](COC[C@H](O)CN2C(=O)c2ccccc2F)O1)NCc1ccccc1` as the compound, how does the inhibition read?
Answer: -22.2% (inactive)

Question: With `N#C[C@@H]1[C@@H](c2ccc(C3=CCCCC3)cc2)[C@@H](CO)N1C(=O)c1cccc(F)c1` as the compound, how does the inhibition read?
Answer: 5.72% (inactive)

Question: For `O=C(Nc1ccc(C(F)(F)F)cc1)N[C@@H]1CC[C@H](CCNC(=O)c2ccccc2F)O[C@H]1CO`, which inhibition is on record?
Answer: -57% (inactive)

Question: For `CC(=O)NC[C@@H]1[C@@H](c2ccc(-c3ccccc3F)cc2)[C@@H](CO)N1C(=O)C1CC1`, which inhibition is on record?
Answer: 108% (active)

Question: For `Cc1ccc(S(=O)(=O)Nc2ccc3c(c2)C(=O)N([C@H](C)CO)C[C@@H](C)[C@H](CN(C)Cc2ccccc2)OCCCC[C@H](C)O3)cc1`, which inhibition is on record?
Answer: 85.7% (inactive)

Question: With `CO[C@H]1CN(C)C(=O)c2ccc(NS(C)(=O)=O)cc2OC[C@@H](C)N(C(=O)c2ccc3c(c2)OCO3)C[C@@H]1C` as the compound, how does the inhibition read?
Answer: 22.5% (inactive)

Question: Which inhibition does the source give for `C/C=C/c1ccc([C@H]2[C@@H](CO)N3CCCCN(C(=O)c4ccc(F)cc4)C[C@@H]23)cc1` here?
Answer: 90.9% (inactive)

Question: With `O=C(NCc1cccc(F)c1)[C@H]1[C@H](CO)[C@H]2Cn3c(cccc3=O)[C@@H]1N2` as the compound, how does the inhibition read?
Answer: 23.3% (inactive)

Question: Which inhibition does the source give for `CN1c2ccc(-c3ccc(F)cc3)cc2[C@@H]2[C@@H](CCN2C(=O)c2cccnc2)[C@H]1CO` here?
Answer: 84% (inactive)

Question: Which inhibition does the source give for `COc1ccc(NC(=O)N[C@H]2CC[C@@H](CCNC(=O)c3cc(Cl)cc(Cl)c3)O[C@H]2CO)cc1` here?
Answer: -22.3% (inactive)

Question: Which inhibition does the source give for `COc1ccc(NC(=O)Nc2ccc3c(c2)C(=O)N([C@H](C)CO)C[C@@H](C)[C@H](CN(C)Cc2ccc(Cl)c(Cl)c2)OCCCC[C@@H](C)O3)cc1` here?
Answer: 126% (active)

Question: With `O=S(=O)(Cc1ccccc1)N1CCCCN2[C@@H](CO)[C@H](c3ccc(-c4ccccc4)cc3)[C@@H]2C1` as the compound, how does the inhibition read?
Answer: 110% (active)

Question: Which inhibition does the source give for `Cc1ccc(S(=O)(=O)N(C)C[C@@H]2OCCCC[C@@H](C)Oc3ccc(NC(=O)C4CCCCC4)cc3C(=O)N([C@H](C)CO)C[C@H]2C)cc1` here?
Answer: 24% (inactive)

Question: With `OC[C@@H]1[C@@H](c2ccc(-c3ccccc3F)cc2)[C@@H]2CN(Cc3cncnc3)CCCCN12` as the compound, how does the inhibition read?
Answer: 74.2% (inactive)
